DT40 TDP1 CPT: DT40-hTDP1 cell growth loss with CPT. chicken DT40 Tdp1-/-;hTDP1 cells + 20 nM CPT, ATP luminescence, 48 h. Potency, µM (titrated, usually from 46.2 µM), for the others: at the top dose activity change, negative = growth inhibition, hits mostly inhibitors. actives 12% (n = 420,000). AID 686979; also: nearly all actives have a fitted effect of over 55% in size
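Chicken DT40 Tdp1-/- cells stably complemented with human TDP1 were seeded at 400 cells/well in medium containing 20 nM camptothecin, exposed to pin-transferred compounds, and grown at 37 °C for at least 48 hr. Viability was read as ATP luminescence.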
KB-3-1 cytotox: kills parental KB-3-1 adenocarcinoma cells | actives 1.4% (n = 400,000) | Potency, µM (series often up to 46.1 µM), most hits filed as cytotoxic | KB-3-1 viability, CellTiter-Glo ATP luminescence, 72 h | AID 1347075; also: nearly all actives have a fitted effect of over 60% in size
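Cytotoxicity measured as CellTiter-Glo luminescence after 72 h at 37 C. Compound titrations were pinned onto drug-naive KB-3-1 parental adenocarcinoma cells grown in DMEM with 10% FBS, and normalized data fitted to concentration-response curves.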
HT1080NT lethal: kills 2HG-producing HT-1080-NT fibrosarcoma cells | actives 1.6% (n = 360,000) | HT-1080-NT fibrosarcoma viability, CellTiter-Glo ATP luminescence, 48 h | Potency, µM (highest dose often 46.1 µM), without a hit: at the top dose activity, negative = less viability, actives largely listed as cytotoxic;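 also: NT is the 2HG producing partner of a matched IDH1 knockdown line; 0% = DMSO-treated cells and -100% = media-only wells without cells; nearly all actives have a fitted effect of over 55% in size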
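Viability of the 2HG-overproducing fibrosarcoma line after 48 hours of compound exposure at 37 degrees C was determined by luminescence with CellTiter-Glo, and concentration-effect curves were then fitted and categorized.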
DT40 TDP1 no CPT: qHTS for Inhibitors of human tyrosyl-DNA phosphodiesterase 1 (TDP1): qHTS in cells in absence of CPT. Potency, µM (titrated, usually from 46.2 µM), without a hit: at the top dose activity change, negative = growth inhibition, hits mostly inhibitors. DT40 Tdp1-/- hTDP1 cells, no CPT, ATP luminescence, 48 h. actives 15% (n = 420,000); also: nearly all actives have a fitted effect of over 55% in size
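Readout: luminescence from CellTiter-Glo after 30 min in the dark at RT. Cells: DT40 Tdp1-/- with stable hTDP1, 400/well. Exposure: compounds alone, ≥48 hr, 37 °C.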
HT1080 IDH1KD tx: HT-1080 IDH1 knockdown cell toxicity (counter line); HT-1080 IDH1 knockdown viability, ATP luminescence, 48 h; Potency, µM (highest dose often 46.1 µM), inactives show at the highest dose activity, negative = toxicity, most hits filed as cytotoxic; actives 2% (n = 360,000);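 also: 0% = DMSO wells and -100% = cell-free medium wells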
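CellTiter-Glo luminescence after 48 h compound exposure at 37 degrees C of IDH1-knockdown HT-1080 cells in 5% FBS RPMI. %Activity scaled between DMSO wells and cell-free media wells, with curves fitted and assigned curve classes.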
KB-V1 MDR tox: kills drug-selected multidrug resistant KB-V1 cells; KB-V1 MDR cells viability, CellTiter-Glo, 72 h; AID 1347076; actives 3.4% (n = 400,000); Potency, µM (highest dose often 46.1 µM), actives largely listed as cytotoxic; also: nearly all actives have a fitted effect of over 60% in size
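Drug-selected KB-V1 cells, grown in DMEM lacking phenol red with 10% FBS, receive compound titrations; after three days at 37 degrees C, surviving cell ATP is quantified by CellTiter-Glo luminescence and responses normalized and curve-fitted.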
Starred values were filed as active, the others as inactive; i = inactive; ? = inconclusive; . = no result shown; + = active, no number; ! = repeats disagree; [ ] = another dose, or the depositor's remark. Sampled rows, rich in hits. Any-hit rate of the full collection: about 19%. Calls follow the shape of the dose curve; as a rule, active = well fitted curve in the direction sought with a large enough effect; inconclusive = small, poorly fitted or top-dose-only effect, or another doubt; inactive = no such curve, though single readings can be large; an effect the other way counts as inactive or inconclusive. Unless noted, % is scaled to controls: 0 for no effect and ±100 for the full control effect; potency is read from the fitted curve at half-maximal effect.

SMILES | DT40 TDP1 CPT | KB-3-1 cytotox | HT1080NT lethal | DT40 TDP1 no CPT | HT1080 IDH1KD tx | KB-V1 MDR tox
O=[N+]([O-])c1cc(Br)c2c(c1)CCN2 | 3% | i | -6% | -27% | -15% | i
Cc1cccc(-n2c(SCC(=O)Nc3ccc(C)c(C)c3)nc3n[nH]c(C)c3c2=N)c1 | 10µM* | . | . | 7.3µM* | . | .
COc1ccc2nc(NC3=NC(c4ccccc4)CC(=O)N3)nc(C)c2c1 (configuration not stated) | ? | i | ? | 13µM* | 18µM* | i
O=C(COc1ccc(F)cc1)NCc1ccc2c(c1)CCN2C(=O)c1ccc(F)cc1 | -19% | i | . | -23% | . | i
CCOC(=O)C1=C(C)NC2=C(C(=O)CCC2)C1c1cn(Cc2ccc(Cl)cc2Cl)nc1-c1ccccc1 (configuration not stated) | 16µM* | 16µM* | ? | 21µM* | ? | ?
COC(=O)c1ccc(-n2c(C)cc(C(=O)CCl)c2C)cc1 | 2.9µM* | ? | ? | 2.6µM* | ? | i
COc1cc(/C=C2\CC/C(=C\c3cc(OC)c(OC)c(OC)c3)C2=O)cc(OC)c1OC | ? | i | -4% | 10µM* | -3% | i
COc1ccc(C2Nc3ccccc3C(=O)N2O)cc1OC (configuration not stated) | ? | i | 1% | ? | 10% | 15µM*
Cc1ccc(S(=O)(=O)Nc2ccc(NC(=O)c3c(F)c(F)c(F)c(F)c3F)cc2)cc1 | ? | ? | -22% | ? | ? | i
Cc1nc(C)c(C(=O)NCCC(c2ccccc2)c2ccccc2)o1 | ? | ? | -17% | 12µM* | -29% | 8.2µM*
Cc1ccc(C)c(NC(=O)CN(C)S(=O)(=O)c2cccc3cccnc23)c1 | ? | i | 25% | ? | -5% | ?
COc1ccc(/C=N\NC(=O)c2ccccc2F)cc1COc1ccc(F)cc1 | ? | i | -17% | ? | -14% | i
COc1ccc(-c2noc(CCC(=O)Nc3cc(OC)ccc3OC)n2)cc1 | -25% | i | -10% | 21µM* | -19% | i
COc1cccc(/C=c2/[nH]c(=O)/c(=C\c3cccc(OC)c3OC)[nH]c2=O)c1OC | ? | i | . | ? | . | i
Cc1ccc(C2C=CC(C#N)=CN2Cc2ccccc2)cc1 (configuration not stated) | 23µM* | i | -5% | ? | -10% | i
O=C(O)c1ccc(/C=C/C(=O)c2ccc3c(c2)OCCCO3)cc1 | ? | ? | ? | 23µM* | ? | ?
CCOc1ccc(CCNC(=O)C2CCCN(S(=O)(=O)c3c(C)n[nH]c3C)C2)cc1OCC (configuration not stated) | ? | i | -2% | 9.2µM* | 3% | i
CN=C1C=CC(=C(c2ccc(N(C)C)cc2)c2ccc(N(C)C)cc2)C=C1 | 0.21µM* | . | . | 0.21µM* | . | .
CC(=O)N1CCCc2cc(S(=O)(=O)NCc3ccccc3Cl)ccc21 | ? | i | . | ? | . | i
COc1ccccc1NC(=O)C(=O)N(c1cccnc1)C(C(=O)NC(C)(C)C)c1ccccc1F (configuration not stated) | 6% | i | 3% | 11% | 2% | i
CCOc1ccccc1NC(=O)C(NCC1CCCCC1)c1ccccc1 (configuration not stated) | ? | i | -2% | -82% | -6% | i
Nc1nc(=S)c2n[nH]nc2[nH]1 | ? | ? | . | ? | . | i
Cc1cc(NC(=O)C2(C)CCN2C(C)C)c2ccccc2n1 (configuration not stated) | ? | i | 0% | 21µM* | 0% | i
COc1ccc(Br)cc1/C(C)=N/NC1=NCCN1 | 8.2µM* | ? | -6% | 15µM* | ? | ?
CCOC(=O)c1c(CN2CCOCC2)n(-c2ccccc2)c2cc(Br)c(O)c(CN(C)C)c12 | ? | i | -4% | ? | -3% | i
SMILES | DT40 TDP1 CPT | KB-3-1 cytotox | HT1080NT lethal | DT40 TDP1 no CPT | HT1080 IDH1KD tx | KB-V1 MDR tox
CCOC(=O)N1CCN(c2ccc([N+](=O)[O-])cc2F)CC1C (configuration not stated) | ? | i | 0% | ? | -6% | 23µM*
COc1ccccc1NS(=O)(=O)c1ccc(C(=O)N2CC(C)OC(C)C2)cc1 (configuration not stated) | ? | i | 5% | -5% | 4% | i
CCn1nc(C(=O)NCCc2ccc3c(c2)OCCO3)c2ccccc2c1=O | -19% | i | 3% | ? | -7% | ?
CCOCCCNC(=O)c1ccc2c(=O)n(CCc3ccccc3)c(=O)[nH]c2c1 | -3% | i | . | -19% | . | i
CC(C)NC(=O)C1CCCN(c2ncnc3onc(-c4ccc(F)cc4)c23)C1 (configuration not stated) | -5% | i | . | -20% | . | i
CCOc1ncccc1C(=O)N1CCN(c2ccc(C(F)(F)F)cn2)CC1 | ? | i | 11% | 10µM* | -6% | ?
O=C(Nc1ccc(Cl)cc1)Nc1ccccc1CC[N+](=O)[O-] | 13µM* | i | -13% | ? | -9% | i
COc1ccc(SC[C@H](C)CN2CC[C@H](C)CCC2=O)cc1 | ? | 18µM*! | 5% | ? | 7% | 8.2µM*!
CCCCN(CC)CCCNC(=O)C1CCN(c2nc3ccc(CC)cc3s2)CC1 | 12µM* | . | . | 13µM* | . | .
CCCn1c(=O)c2sccc2n2c(CCCC(=O)NCCOC)nnc12 | -2% | . | . | 0% | . | .
CCOC(=O)C(C)On1c(-c2cccc(Cl)c2)nc2ccc([N+](=O)[O-])cc21 (configuration not stated) | ? | i | -23% | 21µM* | -18% | ?

From PubChem
